{"source": "the supplement of paper PMC6555819"}
{"test_system": "PPARg DBDmut IVT, anti-PPARg (DBD mutation: PPARg1 K132A/R137A, NR concentration 270 nM)", "assay": "PBM binding z-score (relative to random genomic background probes); higher = stronger binding; sequences stand for … in GC…GCGATTGACAGCGTAGAATGAAGG", "how_it_was_run": "(§1)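 Random background probes are the reference for binding z-scores. These scores derive from regression-normalized fluorescence on custom Agilent 4×180K protein-binding microarrays incubated 1 h with ligand-free nuclear receptor dimers. Binding was detected with antibodies against each partner (one per run).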"}
{"sequence": "ATTACAGGGTCATCGTAGGCCAGAGTACGCACAG", "PBM binding z-score": 2.49}
{"sequence": "ACTCGGAGGACAAAGGTCAGATCTACGCCAGTGA", "PBM binding z-score": -0.358}
{"sequence": "TTACCAAGGTGAGCTGAGGTCGCTGATCCAACTC", "PBM binding z-score": -0.0566}
{"sequence": "CCTCGGAGGACAGAAGGTCTGAGCTGTCCGCTTT", "PBM binding z-score": -2.11}
{"sequence": "GCCTACGGGTCAAAGGTTATAGCATGAATAGAAT", "PBM binding z-score": 0.485}
{"sequence": "TAGCCTAGGTCAGTGGGCCAGTATAGTACGCATC", "PBM binding z-score": 0.15}
{"sequence": "CCTAGCAGGCCAATCTGGGGCACTCAAGGCTTGA", "PBM binding z-score": -1.4}
{"sequence": "GCTCGGAGGACCAGGTCAGAGCTTTGTCCGTAGA", "PBM binding z-score": -1.52}
{"sequence": "GCTATTAGTTCAAAGGGCAACCGAATGATTCTCG", "PBM binding z-score": 0.19}
{"sequence": "ACAGACAGGTGGTGAAGGTAACTCAGGCTATCAT", "PBM binding z-score": -0.55}
{"sequence": "TCTAGTTGGTCAAAGTTCACACACTCGAAATGCG", "PBM binding z-score": 1.12}
{"sequence": "TCACCAAGGTGAGCTGAGGTCGTTGATCCAACTC", "PBM binding z-score": -0.69}
{"sequence": "CCTGCTAGGTCAATGGGCAGCTAAAGCAGCTCGC", "PBM binding z-score": -1.02}
{"sequence": "TCGAGTAGGTTAGTAGGGGCATTCAGCCAACATA", "PBM binding z-score": 0.00263}
{"sequence": "TCGAGTAGGTTACCAATGGGGCATGCAGCTTTCT", "PBM binding z-score": -0.804}
{"sequence": "TCGTGTAGGTTACCAATGGGGCATTCAGCTTTCT", "PBM binding z-score": 0.154}
{"sequence": "TCAGACAGGTGAAGGTAACTGAGGTACGCAGTCG", "PBM binding z-score": -0.373}
{"sequence": "ATCTCTAGGTAAAGATAGTTCAGTGAATGCAAAT", "PBM binding z-score": 1.61}
{"sequence": "TCTAGTTGTTCACGGAGGTCACACACGACGGGTA", "PBM binding z-score": 1.32}
{"sequence": "TAGCCTAGCTCATGGGCCAGTATACCACGCGAAC", "PBM binding z-score": -0.524}
{"sequence": "CAAACTAGGTCCAAGGTCAAAGTCGAGCCAACCA", "PBM binding z-score": 0.226}
{"sequence": "ATCTCTAGGTAAGACTCAGTTTAGTGAAGAACGC", "PBM binding z-score": 0.79}
{"sequence": "CGTCCAAGCTCAAGGTCAGTGAAAGAGACTCGAA", "PBM binding z-score": -0.496}
{"sequence": "TAGCCTAGGTCATGCGGTCCAGTATAGTGTCGGC", "PBM binding z-score": 0.0737}
{"sequence": "ACTAGCAGGCCAAGTTAGGGTCACTCAAACAAAG", "PBM binding z-score": -0.603}
{"sequence": "GGAACGAGGGCAAAGCTGATAGCATCTGTCGACG", "PBM binding z-score": -0.247}
{"sequence": "ATCTCAAGGTAACCAAGTTCAGTGAATGCCGAAC", "PBM binding z-score": 0.953}
{"sequence": "CGAACTAGGTCATCCACGACAGTGAATACATTGA", "PBM binding z-score": 5.31}
{"sequence": "CGAACGAGGGCATGTGTTGATAGCAAATGCCGAT", "PBM binding z-score": -0.912}
{"sequence": "ACAGACAGGTGCTGAAGGTAACTCAGGCTATCAT", "PBM binding z-score": 0.258}
{"sequence": "CCGACTGGGGCAAAGGTTACCGTACTCAGTACGA", "PBM binding z-score": -0.75}
{"sequence": "GCTCGGAGTACAAGGTCAGAGCTTTGTCCGTAGA", "PBM binding z-score": -1.01}
{"sequence": "TCTCGGAGGACACGAAAGTTCAGAGCTCGACATC", "PBM binding z-score": -0.597}
{"sequence": "CCTCGGAGGACAGAAGGTCAGACCTGTCCGCTTT", "PBM binding z-score": -2.09}
{"sequence": "ATCTCTAGGTAAAGTTCAGTCAAAGATCGATAGA", "PBM binding z-score": 1.44}
{"sequence": "CCTTACGGATCAAGGTTATAGCACGGGTGGTACG", "PBM binding z-score": 0.154}
{"sequence": "AGAACGAGGGCACGCAGAGTTGATAGCAGAGTAG", "PBM binding z-score": 0.16}
{"sequence": "TCTGCTCGGTCAACGATGGTCAGCTAATCTGCTA", "PBM binding z-score": -0.828}
{"sequence": "CCGGACAGGTGAAAGGTAACTCAGTCTGGTACGC", "PBM binding z-score": -0.876}
{"sequence": "CCTCGGAGGACAGAAGGTCACAGCTGTCCGCTTT", "PBM binding z-score": -2.05}
{"test_system": "PPARg homodimer (NR concentration 180 nM)", "assay": "PBM binding z-score (relative to random genomic background probes); higher = stronger binding; sequences stand for … in GC…GCGATTGACAGCGTAGAATGAAGG", "how_it_was_run": "as §1"}
{"sequence": "ATTACAGGGTCATCGTAGGCCAGAGTACGCACAG", "PBM binding z-score": 4.05}
{"sequence": "ACTCGGAGGACAAAGGTCAGATCTACGCCAGTGA", "PBM binding z-score": 2.46}
{"sequence": "TTACCAAGGTGAGCTGAGGTCGCTGATCCAACTC", "PBM binding z-score": -0.197}
{"sequence": "CCTCGGAGGACAGAAGGTCTGAGCTGTCCGCTTT", "PBM binding z-score": -0.0745}
{"sequence": "GCCTACGGGTCAAAGGTTATAGCATGAATAGAAT", "PBM binding z-score": 1.95}
{"sequence": "TAGCCTAGGTCAGTGGGCCAGTATAGTACGCATC", "PBM binding z-score": 0.486}
{"sequence": "CCTAGCAGGCCAATCTGGGGCACTCAAGGCTTGA", "PBM binding z-score": -0.431}
{"sequence": "GCTCGGAGGACCAGGTCAGAGCTTTGTCCGTAGA", "PBM binding z-score": -0.553}
{"sequence": "GCTATTAGTTCAAAGGGCAACCGAATGATTCTCG", "PBM binding z-score": 2.2}
{"sequence": "ACAGACAGGTGGTGAAGGTAACTCAGGCTATCAT", "PBM binding z-score": 0.0722}
{"sequence": "TCTAGTTGGTCAAAGTTCACACACTCGAAATGCG", "PBM binding z-score": 3.54}
{"sequence": "TCACCAAGGTGAGCTGAGGTCGTTGATCCAACTC", "PBM binding z-score": 0.0757}
{"sequence": "CCTGCTAGGTCAATGGGCAGCTAAAGCAGCTCGC", "PBM binding z-score": 0.228}
{"sequence": "TCGAGTAGGTTAGTAGGGGCATTCAGCCAACATA", "PBM binding z-score": 0.668}
{"sequence": "TCGAGTAGGTTACCAATGGGGCATGCAGCTTTCT", "PBM binding z-score": 0.0945}
{"sequence": "TCGTGTAGGTTACCAATGGGGCATTCAGCTTTCT", "PBM binding z-score": 1.17}
{"sequence": "TCAGACAGGTGAAGGTAACTGAGGTACGCAGTCG", "PBM binding z-score": 0.384}
{"sequence": "ATCTCTAGGTAAAGATAGTTCAGTGAATGCAAAT", "PBM binding z-score": 0.566}
{"sequence": "TCTAGTTGTTCACGGAGGTCACACACGACGGGTA", "PBM binding z-score": 2.67}
{"sequence": "TAGCCTAGCTCATGGGCCAGTATACCACGCGAAC", "PBM binding z-score": -0.407}
{"sequence": "CAAACTAGGTCCAAGGTCAAAGTCGAGCCAACCA", "PBM binding z-score": 1.83}
{"sequence": "ATCTCTAGGTAAGACTCAGTTTAGTGAAGAACGC", "PBM binding z-score": 0.494}
{"sequence": "CGTCCAAGCTCAAGGTCAGTGAAAGAGACTCGAA", "PBM binding z-score": 1.59}
{"sequence": "TAGCCTAGGTCATGCGGTCCAGTATAGTGTCGGC", "PBM binding z-score": 0.743}
{"sequence": "ACTAGCAGGCCAAGTTAGGGTCACTCAAACAAAG", "PBM binding z-score": 1.07}
{"sequence": "GGAACGAGGGCAAAGCTGATAGCATCTGTCGACG", "PBM binding z-score": 0.0511}
{"sequence": "ATCTCAAGGTAACCAAGTTCAGTGAATGCCGAAC", "PBM binding z-score": 0.654}
{"sequence": "CGAACTAGGTCATCCACGACAGTGAATACATTGA", "PBM binding z-score": 2.72}
{"sequence": "CGAACGAGGGCATGTGTTGATAGCAAATGCCGAT", "PBM binding z-score": 0.123}
{"sequence": "ACAGACAGGTGCTGAAGGTAACTCAGGCTATCAT", "PBM binding z-score": -0.279}
{"sequence": "CCGACTGGGGCAAAGGTTACCGTACTCAGTACGA", "PBM binding z-score": 1.93}
{"sequence": "GCTCGGAGTACAAGGTCAGAGCTTTGTCCGTAGA", "PBM binding z-score": 1.73}
{"sequence": "TCTCGGAGGACACGAAAGTTCAGAGCTCGACATC", "PBM binding z-score": 0.949}
{"sequence": "CCTCGGAGGACAGAAGGTCAGACCTGTCCGCTTT", "PBM binding z-score": 1.39}
{"sequence": "ATCTCTAGGTAAAGTTCAGTCAAAGATCGATAGA", "PBM binding z-score": 1.63}
{"sequence": "CCTTACGGATCAAGGTTATAGCACGGGTGGTACG", "PBM binding z-score": 0.562}
{"sequence": "AGAACGAGGGCACGCAGAGTTGATAGCAGAGTAG", "PBM binding z-score": 0.313}
{"sequence": "TCTGCTCGGTCAACGATGGTCAGCTAATCTGCTA", "PBM binding z-score": -0.45}
{"sequence": "CCGGACAGGTGAAAGGTAACTCAGTCTGGTACGC", "PBM binding z-score": 0.751}
{"sequence": "CCTCGGAGGACAGAAGGTCACAGCTGTCCGCTTT", "PBM binding z-score": 2.05}
